An excerpt weighted towards active compounds, which were near 3.7% of everything screened.
HTT aggregate: mutant huntingtin aggregation inhibition | PC12 HttQ103-GFP aggregates, Acumen cytometry, 40 h | Potency, µM (highest dose often 46.1 µM), for inactives: top-dose activity change, negative = inhibition, usual class: inhibitors | 220,000 tested, 1.1% active; further: on the % scale 0 is the no-effect control and ±100 the full control effect; nearly all actives have a fitted effect of over 60% in size
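Inducible Q103 Huntingtin exon 1–GFP PC12 line, 1500 cells/well in phenol red free DMEM with 5% equine and 5% calf serum. Tebufenozide 100 nM induced expression; compounds titrated; aggregates quantified by cytometry.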
Tau fluor cs: counter-screen for tau fibril formation inhibitors; 280,000 tested, 0.93% active; Potency, µM (titrated, usually from 57.7 µM), without a hit: at the top dose activity change, negative = decrease; tau K18 P301L Alexa594 fluorescence, heparin fibrillization; further: on the % scale 0 is the no-effect control and ±100 the full control effect; nearly all actives have a fitted effect of over 55% in size
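Human K18 P301L tau (15 uM unlabeled plus 0.24 uM Alexa 594-labeled, final) in 100 mM sodium acetate pH 7 was mixed with compound and 20 uM heparin and incubated 6 hr at 37 C.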
Tau FP inhib: inhibitors of human tau fibril formation | Potency, µM (top dose mostly 57.7 µM), inactives show top-dose activity, negative = inhibition, hits mostly inhibitors | K18 P301L tau heparin fibrillization, Alexa594 FP, 6 h | AID 1468 | P10636 | 280,000 tested, 0.39% active; further: on the % scale 0 is the no-effect control and ±100 the full control effect; nearly all actives have a fitted effect of over 55% in size
Target sequence (P10636 561-689 P618L limits assumed): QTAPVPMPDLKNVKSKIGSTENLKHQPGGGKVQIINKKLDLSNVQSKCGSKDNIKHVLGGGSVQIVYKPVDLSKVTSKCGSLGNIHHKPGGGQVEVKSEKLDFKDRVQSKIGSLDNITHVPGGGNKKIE
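Compound effects on tau fibrillization are measured by Alexa 594 fluorescence polarization (ex 555, em 632 nm). K18 P301L tau is used at 15 uM with 0.24 uM labeled tracer, and 20 uM heparin induces aggregation over 6 hr at 37 C.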
HTT cytoprotect: protects HTT-Q103 PC12 cells, measured by ATP | 230,000 tested, 0.14% active | PC12 HTT-Q103 induced, cytoprotection, ATP luminescence, 40 h | Potency, µM (highest dose often 56.4 µM), inactives show cytoprotection (ATP increase), usual class: activators | AID 1471; further: % of control where 0% means no effect; nearly all actives have a fitted effect of over 45% in size
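Stable PC12 Q103-GFP cells in serum-supplemented, phenol red-free DMEM; induction by tebufenozide at 100 nM final; compound dose series; cell viability quantified luminescently from ATP.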
Tau fibril ThT: blocks human tau fibril formation measured by thioflavin T. 270,000 tested, 2.1% active. P10636. recombinant tau K18 P301L (four-repeat tau fragment), heparin-induced fibrillization, ThT fluorescence. Potency, µM (highest dose often 57.4 µM), for inactives: top-dose activity, negative = inhibition, actives largely listed as inhibitors; further: on the % scale 0 is the no-effect control and ±100 the full control effect; nearly all actives have a fitted effect of over 55% in size
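Heparin-induced fibrillization of the P301L-mutant K18 repeat-domain fragment of human tau was followed by ThT binding in quantitative high-throughput format.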
Starred values were filed as active, the others as inactive; ? = inconclusive; · = not tested or not shown; [ ] = remark or other dose. The call rests on the fitted dose curve; in most records, active means well fitted curve in the direction sought with a large enough effect; inconclusive means small, poorly fitted or top-dose-only effect, or another doubt; inactive means no such curve, though single readings can be large; an effect the other way counts as inactive or inconclusive. Potency means the concentration at half of the fitted maximal effect.

SMILES	HTT aggregate	Tau fluor cs	Tau FP inhib	HTT cytoprotect	Tau fibril ThT
Clc1ccc(CSC2=NCCN2)cc1Cl	·	·	·	5%[10 µM]	·
COc1ccc(NC(=O)CSc2nc(N)c(C(=O)Nc3ccc(N(C)C)cc3)s2)cc1	-7%	?	15%	-66%	2.5µM*
CCOC(=O)N=Nc1c(O)n(CC(=O)OC)c2ccccc12	2%	-9%	-10%	?	-12%
Cc1ccc(NC(=O)COc2cccc(/C=C3\SC(=S)N(CCC(=O)O)C3=O)c2)cc1Cl	11%[9.22 µM]	-13%	-1%	14%[10 µM]	13µM*
Cc1ccc(-c2nc(-c3cccs3)c(-c3cccs3)[nH]2)cc1	·	?	7%	·	-10%
O=[N+]([O-])c1ccccc1NCCOc1ccccc1	-3%	-20%	?	5%[10 µM]	?
O=C(CS(=O)c1ccc(C(F)(F)F)cc1[N+](=O)[O-])Oc1ccc(Cl)cc1 (stereo unspecified)	6%	?	?	-10%	22µM*
Cc1ccc(NC(=O)CCCN2C(=O)/C(=C/C=C/c3ccccc3)SC2=S)cc1	16%	-5%	1%	4%[10 µM]	?
O=C1OCc2cccc([N+](=O)[O-])c21	-9%	8%	5%	·	17%
O=C(NCC1CC1)[C@H]1C[C@@H]1[C@H](NP(=O)(c1ccccc1)c1ccccc1)c1ccccc1	·	-12%	7%	-6%	-11%
CCOC(=O)c1cnc2c(-c3ccccc3)c(C)nn2c1N	-14%[9.22 µM]	-10%	0%	-11%	?
COc1ccc(/C=C/N(CCc2ccc(OC)c(OC)c2)C(=O)C(F)(F)F)cc1	·	-18%[11.6 µM]	0%[11.6 µM]	-26%[10 µM]	-8%[11.5 µM]
N#Cc1c(-c2ccncc2)c2c([nH]c1=S)CCCC2	18%	-17%	-4%	-12%	?
COc1ccc(S(=O)(=O)NCCc2csc(-c3cccc(F)c3)n2)cc1OC	·	-9%	-7%	·	0%
CCOCCn1c(CN2CCN(c3cccc(Cl)c3)CC2)nc2c1c(=O)n(C)c(=O)n2C	-12%	-12%	2%	-26%	?
COc1cccc(-c2ccc3c(N)c(C(=O)NCc4ccc(Cl)cc4)sc3n2)c1	·	4.5µM*[quencher]	10%	·	?
O=C(Nc1ccc(OC(F)(F)F)cc1)C(Cc1ccccc1)NS(=O)(=O)c1cccc2nsnc12 (stereo unspecified)	·	?	16µM*	·	5%
O=CN/N=C/c1c(O)ccc2ccccc12	?	-9%	-8%	-31%[10 µM]	-3%
O=[N+]([O-])c1ccccc1/C=N/N1CCN(c2ccc(Cl)cc2)CC1	0%	?	5%	9%[10 µM]	11µM*
CCCC(=O)N1CCN(c2ccc(NC(=O)c3ccc([N+](=O)[O-])o3)cc2)CC1	22µM*	-17%	-1%	-73%	4µM*
Cc1cccc(OCC(=O)N/N=C/c2ccc(N(C)C)cc2)c1	·	-29%	7%	·	3.5µM*
O=C1c2cccc3c2[C@@H](CCC3)CN1[C@@H]1CN2CCC1CC2	-17%	·	·	-37%	·
CCOc1cc(/C=C2\SC(=S)N(C(C(=O)O)c3ccccc3)C2=O)ccc1O (stereo unspecified)	-1%[9.22 µM]	3%	0%	-4%[10 µM]	?
Cn1c(O)c(N=NC(=O)c2ccccc2O)c2ccccc21	11%[9.22 µM]	-11%	8%	-27%[10 µM]	13µM*
CSC1=NS(=O)(=O)c2c(C)nn(C)c2S1	13%[9.22 µM]	-20%	?	10%[10 µM]	16µM*
SMILES	HTT aggregate	Tau fluor cs	Tau FP inhib	HTT cytoprotect	Tau fibril ThT
Cc1ccc(S(=O)(=O)NC(C)C(=O)NC2CCCCCC2)cc1 (stereo unspecified)	0.89µM*	-1%	0%	-2%[0.074 µM]	-2%
Oc1ccccc1CNc1cnc2ccccc2c1	35µM*	-29%	-1%	14%[10 µM]	-11%
CCN(CC)S(=O)(=O)c1ccc(NC(=O)C2c3ccccc3Oc3ccccc32)cc1	-28%	?	28µM*	?	-7%
COC(=O)c1ccc(NC(=O)CC2C(=O)N(c3cccc(OC)c3)C(=O)N2Cc2ccco2)cc1 (stereo unspecified)	·	-13%	0%	·	8%
COc1c(Cl)cnn(-c2ccc(C)cc2)c1=O	6%	-13%	-3%	-20%[10 µM]	-8%
S=c1[nH]cc(-c2ccccc2)[nH]1	-20%[9.22 µM]	1%	1%	23%[10 µM]	-2%
O=[N+]([O-])c1cccc(N/N=C/c2cc([N+](=O)[O-])ccc2O)c1	-26%	?	4%	-26%	?
N#CC1=C(SCC(N)=O)NC2=C(C(=O)c3ccccc32)C1c1ccc(Cl)cc1 (stereo unspecified)	-6%	?	?	-5%	14µM*
CCc1nnc(NC(=O)CSc2nc3c(cc2C#N)CCCC3)s1	-14%	-19%	1%	-19%	3.2µM*
O=C(CCCN1C(=O)/C(=C/c2ccccc2)SC1=S)Nc1cccc(O)c1	?	14µM*[quencher]	?	15%[10 µM]	?
CC(C)COC(=O)NCCCOC(=O)Nc1ccccc1	7%	-10%	3%	-6%[0.074 µM]	-8%
Cc1ccc(S(=O)(=O)N2CCCC2C(=O)OCc2ccco2)cc1 (stereo unspecified)	27%	-14%	?	8%	28µM*
COc1cccc(-c2ccc3c(N)c(C(=O)NC4CC4)sc3n2)c1	-2%[9.22 µM]	16µM*[quencher]	13%	-15%[10 µM]	?
Oc1ccc2ccccc2c1N=Nc1ccc(F)cc1	-6%[9.22 µM]	-16%	-9%	8%[10 µM]	?
COc1ccc(N=Nc2cc(C)ccc2O)cc1	3%[9.22 µM]	?	11%	-11%[10 µM]	16µM*
CCOc1ccc(CNC(=O)C2CCN(C3=NS(=O)(=O)C(c4ccc(C)cc4)=C3CC)CC2)cc1	·	-10%	?	·	-15%
Cc1ccc2nc(NC(=O)C3CCN(S(=O)(=O)c4cccs4)CC3)sc2c1	-24%	-22%	?	3.5µM*	?
Cc1cccc(N2CCN(C(=O)C3CCN(S(=O)(=O)c4cccs4)CC3)CC2)c1C	·	-2%	-4%	·	-4%
O=C(Nc1cccc(-c2csc(Nc3cccc(C(F)(F)F)c3)n2)c1)c1cc([N+](=O)[O-])cc(C(F)(F)F)c1	-33%[9.22 µM]	2.5µM*[quencher]	6%	13%[10 µM]	?
COc1cc(C(=O)Oc2ccccc2/C=N/NC(=O)c2ccc(Cl)cc2Cl)cc(OC)c1OC	6.3µM*	-22%	-14%	-58%[10 µM]	-23%

Screens: PubChem BioAssay, National Center for Advancing Translational Sciences (NCATS)
